# Measured values from PubChem BioAssay.
# Tests used:
# [1] = molecular target: Tumor necrosis factor receptor superfamily member 10B (Homo sapiens) (UniProt O14763); assay: viability loss of caspase-8 NB7 cells with TRAIL – with/without TRAIL, luminescence panel, confirmation (AID 651596); conditions: NB7 neuroblastoma + caspase-8, TRAIL sensitization, NB7 Caspase-8, with TRAIL, mean of runs, at 10 µM, stronger effect = higher value
# [2] = as above; conditions: NB7 neuroblastoma + caspase-8, without TRAIL, NB7 Caspase-8, without TRAIL, mean of runs, at 10 µM
# Chain of Tumor necrosis factor receptor superfamily member 10B (Homo sapiens) (O14763 whole entry, looked up): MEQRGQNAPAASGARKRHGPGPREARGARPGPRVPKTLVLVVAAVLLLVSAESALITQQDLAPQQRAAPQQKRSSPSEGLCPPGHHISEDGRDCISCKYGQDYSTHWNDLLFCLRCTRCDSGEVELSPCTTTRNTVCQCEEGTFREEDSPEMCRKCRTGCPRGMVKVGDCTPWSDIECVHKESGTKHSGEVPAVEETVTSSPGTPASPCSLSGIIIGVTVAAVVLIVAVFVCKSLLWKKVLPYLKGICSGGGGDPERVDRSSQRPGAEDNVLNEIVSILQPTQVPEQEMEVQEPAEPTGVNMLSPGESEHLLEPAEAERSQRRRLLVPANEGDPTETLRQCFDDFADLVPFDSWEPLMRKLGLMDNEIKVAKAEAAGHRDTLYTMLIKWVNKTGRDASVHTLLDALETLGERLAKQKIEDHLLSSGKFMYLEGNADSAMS
SMILES,activity [1] [%],activity [2] [%]
Clc1ccc(-c2nnc(-c3ccccc3)o2)c(Cl)c1,81.8,79
COc1ccc(/C=C/c2nc3ccccc3c(=O)o2)cc1,83.2,83.6
O=C(Nc1nc2ccccc2[nH]1)c1ccccc1OC(F)F,76,82.2
Cc1ccc(Nc2nc(N)nc(CCl)n2)cc1,98.9,97.5
COc1ccc(/C=N/Nc2cc(C)nc3ccc(Br)cc23)cc1,61,78
CCOc1ncccc1C(=O)OCC(=O)Nc1ccc(-c2nc3ccc(C)cc3s2)cc1,60.9,67
CC1CCCN(c2ncnc3c2cnn3-c2ccccc2)C1 (stereo unspecified),86.1,85.1
CCC1CCCCN1Cc1nc(Cc2ccccc2Cl)no1 (stereo unspecified),-9.55,-33.1
CC(NC(=O)CCl)c1ccc(Cl)c(Cl)c1 (stereo unspecified),51,81.5
Cn1c(-c2ccccc2)c(C(=O)CCl)c2ccccc21,99.2,99.2
COc1cccc(CSc2nc3ccncc3[nH]2)c1,87.7,88.4
O=C1CCC(=O)N1c1ccc(-c2nc3ccccc3s2)cc1,76.8,41
CCOC(=O)c1nn(-c2ccc3c(c2)OCCO3)cc1O,60,57
Cc1ccc(C)c(C(=O)O/N=C(\N)c2ccc(Br)cc2)c1,80.1,78.7
CCOc1cc(NC2CS(=O)(=O)CC2O)c(OCC)cc1NC(=O)c1ccccc1 (stereo unspecified),-26.1,-33.2
Cc1ccc(NC(=O)c2ccccc2)s1,40.7,32
O=C(Nc1ccc2c(c1)nc1n2CCSC1)c1ccccc1,69.8,60
Cc1ccc(C(=O)Nc2ncc(Cc3ccccc3)s2)o1,72.1,75
CC(C)(C)OC(=O)NCCCCCc1cn([C@@H](CO)C(=O)NCCCCCCCCCCC(=O)N2CCN(C(=O)OC(C)(C)C)CC2)nn1,61.7,42.1
CCc1ccc(NC(=O)Nc2cccs2)cc1,59,45.9
CSc1ccc(NC(=O)Nc2cc(C)ccn2)cc1,52.8,35.7
O=C(Nc1ccc2nc3n(c(=O)c2c1)CCCCC3)c1c(F)ccc([N+](=O)[O-])c1F,72.9,52.3
Cc1ccc(S(=O)(=O)N2CCCCC2)cc1NC(=O)Cn1ncc(Cl)c(Cl)c1=O,98.7,99.3
COc1cc2nc(N3CCN(c4cc(C)ccc4C)CC3)nc(N)c2cc1OC,56.7,88.7
Cc1ccc(C(=O)Nc2ccc3c(c2)OCCO3)cc1,90.4,90.2

SMILES,activity [1] [%],activity [2] [%]
CN(C(=O)c1ccc(NC(=O)Cc2cccc(NC(=O)C3CCCN(S(=O)(=O)c4cccc([N+](=O)[O-])c4)C3)c2)cc1)C1CC1 (stereo unspecified),56.3,36.1
C=CCNC(=O)c1cc(-c2ccc3c(c2)OCO3)on1,63.3,61.1
N#Cc1cccnc1N1CCN(C(=O)c2cccc3c2C(=O)c2ccc(Cl)cc2S3(=O)=O)CC1,98.4,97.4
Cc1cccc(NC(=O)c2cnc3ccccn3c2=O)c1,69,62.9
COc1ccc(Oc2c(Cl)cnn(-c3ccccc3)c2=O)cc1,98.4,94.4
Cc1ccc(/C=N/Nc2ccc3ccccc3n2)o1,55.2,45.1
Cc1nn(-c2ccccc2)c(Cl)c1CN(C(=O)CCl)c1cccc2ccccc12,98.8,99.7
CN(C)c1cccc(C(=O)N/N=C/c2ccsc2)c1,65,40.4
CCCCC(=O)Nc1cc(C)c2c(=O)oc3ccccc3c2n1,62.4,56.6
COc1cc(/C=C(/C#N)c2nc3ccccc3[nH]2)ccc1OCC(=O)Nc1ccccc1C,86,97.8
O=C(CCl)N(c1ccccc1)c1ccccc1,99.2,99
CCOc1ccc(Nc2nc(N)nc(CCl)n2)cc1,99.5,99.3
Cc1cccc(C(=O)Nc2ccc(C(=O)Nc3ccc(O)cc3)cc2)c1,79.9,89.1
Clc1ccc2nc(-c3ccccc3)cn2c1,72.7,74.1
CC(=O)Oc1ccccc1/C=C/c1nc2ccccc2c(=O)o1,83.7,84.8
Cc1cc(C(=O)COC(=O)c2cccnc2Cl)c(C)n1C,62.8,40.4
O=C(/C=C/c1ccc(Cl)cc1Cl)N1CCc2ccccc21,47.9,51.4
Cc1ccc(Cn2ncc(Cl)c(Cl)c2=O)cc1,97.2,99.3
COc1cc2c(cc1OC)C(c1ccccc1)N(C(=O)CCl)CC2 (stereo unspecified),98.3,92.4
O=C(Nc1ccc2c(c1)OCCO2)c1cc2ccccc2o1,82,76.8
Nc1nc(N)c2cc(Sc3ccc(Cl)cc3)ccc2n1,70.7,75.5
COc1cc(OC)cc(-c2cc3ccc(F)cc3cn2)c1,65.9,60.2
CCN(CC)S(=O)(=O)c1cccc(NC(=O)Nc2cccc(C(F)(F)F)c2)c1,78.2,53
Cc1cccc(-c2nc3cc(NC(=O)C4CCCO4)ccc3o2)c1 (stereo unspecified),66.7,64.7
CN1/C(=C\C(=O)c2cccs2)Sc2ccccc21,63,61

SMILES,activity [1] [%],activity [2] [%]
C/C(=N\NC(=O)c1ccc(F)cc1)c1ccccn1,44.9,61.7
Cc1ccc(CSc2nnc(-c3cccnc3)o2)cc1,43.5,45.6
CCCCCCC[N+](CC)(CC)CCCCc1ccc(Cl)cc1,43.9,47.1
O=C(Nc1nc(=O)c2ccccc2s1)c1ccc(Cl)cc1,66.1,72.6
CN(C)C(=O)N1CCN(c2nc(-c3ccccc3)cs2)CC1,43.7,48.5
O=C(CCl)N(Cc1ccccc1)c1ccccc1,99,98.9
Cc1ccc(NC(=O)c2ccc3nsnc3c2)c(Cl)c1,60.6,58.2
c1csc(-c2nnc(-c3ccc(N4CCOCC4)cc3)o2)c1,56.9,54.2
Cc1ccc(-c2cc(C(=O)N3CCCC3)no2)cc1,73.3,67
O=C(CCl)N(CCCNC(=O)C(F)(F)F)c1ccc([N+](=O)[O-])cc1,98.5,98.3
COC(=O)c1c(NC(=O)COc2ccc(Cl)cc2)sc2c1CC(C)(C)NC2(C)C,81.2,93.9
COc1cccc2sc(N(CCCN(C)C)C(=O)c3ccc(S(=O)(=O)N4CCc5ccccc5C4)cc3)nc12,56.8,79
Cc1ccc2[nH]c(-c3ccccc3)cc(=O)c2c1,64.8,63
Nc1nc2ccccc2n1C(=O)c1ccccc1,87.9,85.9
Cc1cccc(NC(=O)c2nc[nH]c2C(=O)N[C@@H](CCCCNC(=O)OC(C)(C)C)C(=O)OC(C)(C)C)c1,80.3,77
O=C(CC1SC(=Nc2ccccc2F)N(CCN2CCOCC2)C1=O)Nc1ccc(F)cc1F (stereo unspecified),-3.85,-7.28
COc1ccc(C2C(C(=O)N3CCN(c4ccccc4)CC3)c3ccccc3C(=O)N2C)cc1OC (stereo unspecified),71.8,64.5
Cc1ccc(NC(=O)c2nc(S(=O)(=O)Cc3ccccc3)ncc2Cl)cc1,83.5,96.1
COc1ccc2oc(-c3ccccc3)cc(=O)c2c1,76.1,78
N#Cc1ccccc1NC(=O)COC(=O)/C=C/c1cn(-c2ccccc2)nc1-c1ccc(Cl)cc1,39.5,80.4
O=C1C(=Cc2ccc(Cl)cc2)CCc2ccccc21,85.8,78.7
COc1cc2sc3ccc(-c4ccc(CN5CCOCC5)cc4)cc3c(=O)c2cc1OC,46.9,41.8
C[C@@H](NC(=O)c1ncn2c1c(=O)[nH]c1ccc(Br)cc12)c1ccccc1,20.2,13
Cc1ccc2nc(-c3ccc(NC(=O)COC(=O)c4ccc([N+](=O)[O-])o4)cc3)sc2c1,70.1,69.9
COC(=O)c1cc(OCC(=O)Nc2ccc3c(c2)CCC3)cc(C(=O)OC)c1,-14.7,-57.5

SMILES,activity [1] [%],activity [2] [%]
Nc1nc(CCl)nc(Nc2ccc3ccccc3c2)n1,99.1,97.8
Clc1ccccc1CSc1nc2ccncc2[nH]1,79,79.3
CCOC(=O)c1cnc2c(-c3ccccc3)cnn2c1C,50,35.7
Cc1cccc(NC(=O)c2cc3ccccc3c(=O)o2)n1,60.3,68.3
Cc1cc(N2CCOCC2)n2ncc(-c3ccccc3)c2n1,66.8,52.8
CCc1nnc(NC(=O)CSc2nc(C)cc(C)c2C#N)s1,81.2,80
COc1ccc(NC(=O)c2cc([N+](=O)[O-])ccc2O)cc1,89.8,88.2
N/C(=N\OC(=O)c1cccc(Br)c1)c1ccc(Br)cc1,78.1,90.1
CSc1nc(NCCN(C)C)c2sc3nc(-c4ccco4)c4c(c3c2n1)CCC4,80.2,98.5
Cc1cc(NC(=O)c2ccc(S(=O)(=O)N3CCCC3)cc2)nc2c1c(=O)oc1ccccc12,69.5,58.2
Cc1ccccc1Nc1nn2c(=O)c3ccccc3nc2s1,54.2,62.8
C/C(=N\NC(=O)c1ccccc1NC(=O)c1ccc(Cl)cc1)c1ccncc1,99.1,99
CC(C)c1ccc2c(c1)CC[C@H]1[C@](C)(CN)CCC[C@]21C,33.8,97.2
COc1ccc(C=C2C=C(C(C)(C)C)C(=O)C(C(C)(C)C)=C2)cc1OC,93.4,98.8
Cc1oc(-c2nc3ccccc3n2C)cc1C(=O)c1ccccc1,81.4,81
COc1cc(C(=O)Oc2ccccc2/C=N/NC(=O)c2ccc(C)cc2)cc(OC)c1OC,51,52.7
O=C(c1cc(-c2ccc(Cl)cc2Cl)on1)N1CCOCC1,53.3,60.3
C=CCNC(=S)N/N=C/c1ccc(C(F)(F)F)cc1,18.5,8.22
CC(=O)Nc1ccc(/C=N/Nc2nc3ccccc3[nH]2)cc1,76.2,75.5
CN(C)c1cccc(C(=O)Nc2nc3ccccc3[nH]2)c1,90.2,78.5
CCOc1ccc(C(=O)Nc2cc(C)ccn2)cc1,95.2,96.3
Cn1c(=O)n(CCc2ccccc2)c(=O)c2c1nc1n2CCCN1CCc1ccccc1,21.1,24.9
O=C(Nc1cc(C(F)(F)F)cc(C(F)(F)F)c1)Nc1cnn(-c2ccc([N+](=O)[O-])cc2)c1C(F)(F)F,74.2,63
